Autofluor counter: flagged as autofluorescent in microsphere protease counterscreen | compound autofluorescence counterscreen, microsphere flow cytometry; stronger effect = higher value | fluorescence intensity (concentration not given with the values) | actives 3.1% (n = 360,000) | AID 624483; in the data active = fluorescence intensity above about 16000; inconclusive = no clear call, values can overlap the other calls
Anthrax LF prot: blocks Bacillus anthracis lethal factor protease; multiplex microsphere protease cleavage assay, LF; inhibition, % at 10 µM; actives 0.12% (n = 360,000); AID 588501; note: plate controls were buffer without enzyme for full effect and enzyme alone for no effect
Mtb FBA inh: Mtb fructose-bisphosphate aldolase inhibition. P9WQA3. purified M. tuberculosis FBA, fluorescence read-out. inhibition, % at 1 µM. actives 2.3% (n = 360,000). AID 588726; in the data active = inhibition above about 27%;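 note: 0% = vehicle and 100% = reference inhibitor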
Target sequence (P9WQA3 whole entry, looked up): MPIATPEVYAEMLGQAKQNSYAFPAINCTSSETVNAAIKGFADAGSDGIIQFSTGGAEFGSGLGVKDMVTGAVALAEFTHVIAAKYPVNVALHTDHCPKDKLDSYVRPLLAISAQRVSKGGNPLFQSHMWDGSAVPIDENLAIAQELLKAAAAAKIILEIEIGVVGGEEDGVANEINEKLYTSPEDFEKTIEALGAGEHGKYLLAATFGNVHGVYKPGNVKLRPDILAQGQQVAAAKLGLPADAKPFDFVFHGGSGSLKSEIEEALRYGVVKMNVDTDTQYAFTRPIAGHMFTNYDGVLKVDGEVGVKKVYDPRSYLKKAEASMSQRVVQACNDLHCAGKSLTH
BoNT-A LC inh2: inhibitors of Botulinum neurotoxin A light chain protease. AID 588499. actives 0.17% (n = 360,000). inhibition, % at 10 µM. multiplex microsphere protease substrate cleavage, flow cytometry; note: plate controls were buffer without enzyme for full effect and enzyme alone for no effect
BoNT F protease: blocks Botulinum neurotoxin F light chain protease | Multiplex microsphere protease cleavage assay, flow cytometry | inhibition, % at 10 µM | actives 0.22% (n = 360,000) | AID 588497; in the data active = inhibition above about 35%, passing the limit was not always enough; inconclusive = no clear call, values can overlap the other calls; note: plate controls were buffer without enzyme for full effect and enzyme alone for no effect
GDH-TPI inh: counter-screen for M. tuberculosis FBA inhibitors: GDH-TPI coupled enzymes; inhibition, % at 4.8 µM; actives 1.2% (n = 360,000); GDH-TPI coupled enzyme counterscreen, NADH absorbance; in the data active = inhibition above about 30%;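 note: 0% = DMSO wells and 100% = wells lacking the enzyme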
* hit, by the source's call; ? = inconclusive; . = no result given; + = active, no number. Compounds with a hit are over-represented: about 6.7% of the library has one in this group of screens. Cut-off read from the data, not from the text of the source, unless noted: active = inhibition above about 30%; inconclusive = no clear call, values can overlap the other calls; inactive = below that.

SMILES	Autofluor counter	Anthrax LF prot	Mtb FBA inh	BoNT-A LC inh2	BoNT F protease	GDH-TPI inh
O=C1NC(Cc2ccc(O)cc2)c2nc3cc(Cl)ccc3c(=O)n2-c2cc3ccccc3cc21 (stereo not drawn)	3671	2	-2	0	-10	4
COC(=O)c1cc(OC)c(OC)cc1NC(=S)N1CCN(C)CC1	10029	1	1	-1	-4	8
Cc1cc(Cl)c(S(=O)(=O)N2CCN(c3ccc(F)cc3)CC2)cc1OCC(N)=O	3071	2	0	0	0	9
c1ccc(CCNc2c3c(nc4ncnn24)CCC3)cc1	22631*	-7	0	2	0	1
CCN(CC)CCN1C(=O)C(=O)/C(=C(/O)c2c(C)[nH]c(C(=O)OC)c2C)C1c1ccccc1 (stereo not drawn)	.	.	0	.	.	8
Cc1cc(C)cc(NC(=O)C2CCCN(c3nc(C)cc(C)n3)C2)c1 (stereo not drawn)	22398*	-9	2	-1	-3	4
CN=Cc1nc(-c2ccccc2)oc1O	3683	-6	-2	-1	21	59*
C=CCn1c(CC(=O)OC)csc1=Nc1ccc(C(C)=O)cc1	8838	-5	4	0	-4	31*
COc1ccccc1-n1c(SCC(=O)Nc2ccccc2F)nc2[nH]ncc2c1=O	16242*	0	-1	?	-2	8
CSc1nnc(C(C)(C)C)c(=O)n1/N=C/c1ccc(C(C)C)cc1	3529	4	0	2	?	-5
Cc1cc(OCC(=O)N2CCC(O)(c3ccc(Cl)cc3)CC2)c2c(C)cc(=O)oc2c1	4392	1	4	3	0	7
COc1ccc(C=C2CCC3C(=O)CCCC3(C)C2=O)cc1 (stereo not drawn)	3017	6	0	0	-11	25
CCn1c(=O)n(CC)c2cc(S(=O)(=O)Nc3ccccc3C)c(C)cc21	23798*	-6	-5	?	0	11
C/C(=N\NS(=O)(=O)c1ccc(Cl)c([N+](=O)[O-])c1)c1cc2ccccc2o1	22417*	0	-1	?	-12	21
NN=C(c1ccccc1)c1ccccc1	.	.	0	.	.	14
COc1ccc(-c2csc3ncn(Cc4ccccc4)c(=O)c23)cc1	3850	7	1	-9	-37	15
CC1CCN(CC(=O)Nc2ccc(S(=O)(=O)N3CCC(C)CC3)cc2)CC1	3890	-10	2	-1	-21	0
C=CCNC(=O)c1ccc(CN(c2ccc(OCC)cc2)S(=O)(=O)c2ccc(C)cc2)cc1	3861	-2	-3	-1	1	-6
CCOc1ccccc1NC(=O)c1ccc(S(=O)(=O)N2CCOCC2)cc1	3062	-4	1	0	-8	-3
CNc1c([N+](=O)[O-])cnn1-c1ccc(Cl)cc1Cl	18639*	-3	0	-5	-10	23
COc1c(C)cc(C(=O)C2CCCN(C(=O)Cn3ccc(C)n3)C2)cc1C (stereo not drawn)	4342	3	-1	1	2	9
COc1ccc(NC(=O)CSc2nc(C)c3c(c2C#N)CCCC3)cc1	21814*	0	3	0	-2	5
Cc1ccc(C(=O)N2CCN(c3cccc(Cl)c3)CC2)cc1C	9279	2	3	0	0	31*
Cc1cc2c(cc1C)NC(c1cccnc1)C1=C(CC(C)(C)CC1=O)N2 (stereo not drawn)	2468	8	-2	0	1	33*
COc1ccc(-c2cc(=O)c3c(OC)c(OC)c(OC)c(OC)c3o2)cc1OC	4342	-6	7	-2	-4	32*
SMILES	Autofluor counter	Anthrax LF prot	Mtb FBA inh	BoNT-A LC inh2	BoNT F protease	GDH-TPI inh
COc1ccc(C(=O)N/N=C/c2ccc(SC)cc2)cc1	2264	-1	-1	0	-4	46*
CC(=O)NCCC1CCN(c2nc3nonc3nc2N(C)Cc2ccccc2)CC1	4789	2	0	1	4	37*
CCOc1cc(/C=C2\NC(=O)NC2=O)ccc1OC(C)C(=O)O (stereo not drawn)	4090	8	-1	0	?	47*
Cc1cc(C(=O)OCC(=O)NC2CCCCC2)c(C)o1	.	.	4	.	.	3
C[C@H](/C=C/[C@@]1(O)[C@H](C)C[C@H](O)CC1(C)C)O[C@@H]1O[C@H](CO)[C@@H](O)[C@H](O)[C@H]1O	4263	-6	2	-1	-12	4
CN(CC(=O)Nc1ccc(F)cc1)C(=O)COC(=O)COc1ccc(C#N)cc1	5695	-2	-1	1	-4	1
O=C(Nc1ccc2c(c1)OCCO2)C1CCN(S(=O)(=O)c2ccc3c(c2)OCCO3)CC1	21484*	-1	1	2	-2	-15
CCC(=O)Nc1c(-c2cccs2)c(=O)c2ccccc2n1C	4280	-4	-1	1	2	8
COc1ccccc1/C=N/n1c(N)c(S(=O)(=O)c2cccs2)c2nc3ccccc3nc21	9429	2	24	0	3	9
COc1ccccc1-c1c(C)oc2c(CN3CCOCC3)c(O)ccc2c1=O	2939	-8	+	-1	18	9
Cc1c(CC(=O)O)c(=O)oc2c(C)c(OCc3ccc(F)cc3Cl)ccc12	3385	9	2	2	35*	12
Cc1onc(-c2ccccc2Cl)c1C(=O)Nc1ccc(-c2cn3cccnc3n2)cc1	16485*	-2	+	?	0	31*
Cn1ncnc1SCc1cn2cccnc2n1	4908	0	130*	-2	-2	8
CCOC(=O)C1(C(=O)OCC)COC(=O)C1CN1Cc2cc3ccccc3nc2C1 (stereo not drawn)	4519	-2	2	1	-8	4
Cc1c(Cl)cccc1N1C(=O)C(N2C(=O)c3cccc([N+](=O)[O-])c3C2=O)C1c1cccs1 (stereo not drawn)	6103	-1	-1	-1	-1	-1
Cc1c(CN2CCCCC2C)c(=O)n(-c2ccccc2)n1C (stereo not drawn)	22027*	4	2	?	1	1
Cc1nn(-c2ccccc2)c2c1C(c1ccc(O)c(O)c1)N1C(=N2)C(Nc2ccccc2)=Nc2ccccc21 (stereo not drawn)	3231	-2	-5	2	-4	1
COc1cccc(-c2nnc3sc(-c4ccco4)nn23)c1	9927	0	-1	0	5	4
O=C(NCc1ccco1)c1cnn2c(C(F)(F)F)cc(-c3ccccc3)nc12	10313	-5	0	-1	-8	12
O=C1C(C=NCCCN2CCCC2=O)=C(O)c2ccccc21	19393*	-2	13	1	0	13
CCN1CCN(c2nc3ccccc3s2)CC1	20785*	1	-3	?	0	-17
O=C(CSc1ncnc2nc[nH]c12)NCCc1ccccc1	3124	-7	2	-1	4	5
O=C(Cn1c(-c2ccccc2)noc1=O)Nc1ccc(N2CCCCCC2)cc1	25078*	-5	3	-5	-12	-4
CCOC(=O)c1cc2c(C)n(-c3ccc(OCC)cc3)c(C)c2cc(C(=O)OCC)c1=O	2422	0	2	2	-3	24
O=C(c1ccccc1Br)N1CCN(c2ncccn2)CC1	3583	-6	4	-2	-8	3
COc1cc(/C=C2\SC(=O)N(CCNC(=O)c3c(C)noc3C)C2=O)cc(OC)c1OC	2864	4	1	2	1	31*
